The sample as a whole holds a higher share of hits than the screen did.
miR122 inh = miR-122 suppressors via Renilla sensor increase, primary screen, cell-based, Huh7 psiCHECK-miR122, Renilla luciferase, single point. actives 0.14% (n = 340,000). 48 h. activation, % at 12.5 µM;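 active = mean activation of 30% or more, with every replicate also reaching 30%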;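 note: higher luciferase signal means stronger suppression of miR-122 activity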
Large screens that a line does not name were inactive.

COc1ccccc1C#Cc1ccc2c(c1)O[C@@H](CN(C)Cc1ccncc1)[C@H](C)CN([C@H](C)CO)S2(=O)=O	none
C[C@@H]1CN([C@H](C)CO)S(=O)(=O)c2ccc(Br)cc2O[C@@H]1CN(C)Cc1ccccn1	none
CC(C)C(=O)NC(c1cccc([N+](=O)[O-])c1)c1ccc2cccnc2c1O (stereo not drawn)	miR122 inh 41.5
CSc1cccc(NS(=O)(=O)c2cc(Br)cnc2N)c1	none
CC(=O)N(C)C[C@@H]1Oc2cc(/C=C/c3ccccc3)ccc2S(=O)(=O)N([C@H](C)CO)C[C@H]1C	none
C[C@@H]1CN([C@H](C)CO)C(=O)c2cc(C#CC3CC3)cnc2O[C@H]1CN(C)Cc1ccncc1	none
Cc1ccccc1-c1ccc2c(c1)O[C@@H](CN(C)C(=O)Nc1ccccc1)[C@@H](C)CN([C@@H](C)CO)S2(=O)=O	none
C[C@@H]1CN([C@H](C)CO)C(=O)c2cc(C#Cc3ccccc3F)cnc2O[C@@H]1CN(C)C(=O)C1CCOCC1	none
COc1ccc(-c2cnc3c(c2)C(=O)N([C@H](C)CO)C[C@H](C)[C@H](CN(C)C(=O)Cc2ccccc2)O3)cc1	none
C[C@@H]1CN([C@H](C)CO)C(=O)c2cc(C#Cc3cccnc3)cnc2O[C@@H]1CN(C)S(C)(=O)=O	none
CCCNC(=O)N(C)C[C@@H]1Oc2cc(-c3ccccc3)ccc2S(=O)(=O)N([C@@H](C)CO)C[C@H]1C	none
CN(C)CC(=O)N1CCCCN2[C@@H](CO)[C@@H](c3ccc(/C=C/c4ccccc4)cc3)[C@@H]2C1	miR122 inh 32.1
C[C@@H]1CN([C@@H](C)CO)C(=O)c2cc(C#CC3CC3)cnc2O[C@H]1CN(C)Cc1ccncc1	none
C[C@H]1CN([C@@H](C)CO)S(=O)(=O)c2ccc(/C=C/c3ccccc3)cc2O[C@H]1CN(C)C(=O)Nc1cccc(F)c1	none
COc1ccc(C#Cc2ccc([C@@H]3[C@@H](CO)N4CCCCN(C(=O)Nc5ccccc5)C[C@H]34)cc2)cc1	miR122 inh 33.9
COc1cccc(NC(=O)N(C)C[C@H]2Oc3ncc(C#Cc4cccnc4)cc3C(=O)N([C@H](C)CO)C[C@H]2C)c1	none
CCC(=O)Nc1ccc2c(c1)C(=O)N(C)C[C@@H](OC)[C@@H](C)CN(Cc1ccccc1OC)[C@@H](C)CO2	none
COCC#Cc1cnc2c(c1)C(=O)N([C@@H](C)CO)C[C@H](C)[C@H](CN(C)C(=O)Nc1c(C)noc1C)O2	none
Cc1cc(OCC(O)CN2CCOCC2)cc(C)c1Cl (stereo not drawn)	none
Oc1ccc(-c2nc(-c3ccc(O)c(O)c3)cs2)cc1	miR122 inh 30.3
CCCNC(=O)N(C)C[C@@H]1Oc2cc(C#Cc3cccc(F)c3)ccc2S(=O)(=O)N([C@H](C)CO)C[C@@H]1C	none
CC(C)NC(=O)N(C)C[C@@H]1Oc2cc(-c3ccccc3)ccc2S(=O)(=O)N([C@@H](C)CO)C[C@H]1C	none
C[C@@H]1CN([C@@H](C)CO)S(=O)(=O)c2ccc(-c3ccc(C(=O)N(C)C)cc3)cc2O[C@H]1CN(C)C	none
C[C@H](CO)N1C[C@H](C)[C@@H](CN(C)S(C)(=O)=O)Oc2cc(-c3ccccc3F)ccc2S1(=O)=O	none
O=C(Cc1ccccc1)N1C[C@H]2[C@@H](c3ccccc31)[C@@H](CO)N2C(=O)C1CCCCC1	none
C[C@@H]1CN([C@H](C)CO)S(=O)(=O)c2ccc(C#C[C@@H](C)O)cc2O[C@H]1CN(C)Cc1cccnc1	none
Cc1ccc(S(=O)(=O)N(C)C[C@H]2Oc3cc(-c4cccc(F)c4)ccc3S(=O)(=O)N([C@@H](C)CO)C[C@H]2C)cc1	none
c1ccc(CCNc2nnnn2-c2ccccc2)cc1	miR122 inh 46
C[C@@H]1CN([C@@H](C)CO)S(=O)(=O)c2ccc(C#C[C@@H](C)O)cc2O[C@H]1CN(C)Cc1ccc(-c2ccccc2)cc1	miR122 inh 41
C[C@H]1CN([C@@H](C)CO)C(=O)c2cc(-c3cccnc3)cnc2O[C@H]1CN(C)S(C)(=O)=O	none
COc1ccc(C#Cc2ccc([C@@H]3[C@H](CO)N4CCCCN(C(=O)Nc5ccccc5)C[C@@H]34)cc2)cc1	miR122 inh 36
CN(C)CCNc1ncnc2c1sc1nc(N3CCOCC3)c3c(c12)CC(C)(C)SC3	miR122 inh 56.1
COCC(=O)N(C)C[C@@H]1Oc2cc(-c3ccccc3)ccc2S(=O)(=O)N([C@H](C)CO)C[C@@H]1C	none
C[C@@H]1CN([C@@H](C)CO)S(=O)(=O)c2ccc(-c3ccc(C(=O)N(C)C)cc3)cc2O[C@@H]1CN(C)C	none
C/C=C/c1ccc2c(c1)O[C@H](CN(C)C(=O)c1cnccn1)[C@H](C)CN([C@H](C)CO)S2(=O)=O	miR122 inh 33
COCC#Cc1cnc2c(c1)C(=O)N([C@H](C)CO)C[C@H](C)[C@@H](CN(C)C(=O)Cc1ccccc1)O2	none
COCC(=O)N(C)C[C@@H]1Oc2ncc(C#Cc3ccccc3OC)cc2C(=O)N([C@H](C)CO)C[C@H]1C	none
C[C@@H](O)C#Cc1ccc2c(c1)O[C@H](CN(C)C(=O)c1ccncc1)[C@@H](C)CN([C@@H](C)CO)S2(=O)=O	none
COc1ccc(NC(=O)Nc2ccc3c(c2)C(=O)N([C@@H](C)CO)C[C@H](C)[C@H](CN(C)Cc2ccc(C(F)(F)F)cc2)O3)cc1	none
C[C@@H]1CN([C@H](C)CO)C(=O)c2cc(/C=C/c3ccccc3)cnc2O[C@@H]1CN(C)S(=O)(=O)c1ccc(F)cc1	none
C[C@@H]1CN([C@@H](C)CO)C(=O)c2cc(-c3ccc(F)cc3)cnc2O[C@H]1CN(C)C(=O)c1ccccn1	none
CC(C)C#Cc1ccc2c(c1)O[C@H](CN(C)C(=O)c1ccncc1)[C@H](C)CN([C@@H](C)CO)S2(=O)=O	miR122 inh 40
CCCNC(=O)Nc1ccc2c(c1)OC[C@H](C)NC[C@H](C)[C@H](OC)CN(C)C2=O	none
O=C(C1CC1)N1C[C@H]2[C@@H](c3ccccc31)[C@H](CO)N2C(=O)c1ccccc1F	miR122 inh 33
COc1ccc(CN2CCc3c([nH]c4ccccc34)C2)c(OC)c1C	miR122 inh 41.7
CCC(=O)Nc1ccc2c(c1)C(=O)N(C)C[C@H](OC)[C@@H](C)CN(C(C)=O)[C@@H](C)CO2	none
COc1ccccc1-c1cnc2c(c1)C(=O)N([C@H](C)CO)C[C@H](C)[C@H](CN(C)Cc1ccccc1)O2	none
CCC(=O)N(C)C[C@@H]1Oc2ncc(C#Cc3ccc(OC)cc3)cc2C(=O)N([C@@H](C)CO)C[C@H]1C	none
COCC(=O)N(C)C[C@@H]1Oc2cc(-c3ccccc3)ccc2S(=O)(=O)N([C@@H](C)CO)C[C@H]1C	none
CCCC#Cc1ccc2c(c1)O[C@@H](CN(C)C(=O)CC)[C@@H](C)CN([C@@H](C)CO)S2(=O)=O	none
C[C@H]1CN([C@@H](C)CO)S(=O)(=O)c2ccc(-c3ccccc3)cc2O[C@@H]1CN(C)S(=O)(=O)c1ccccc1F	none
C[C@H]1CN([C@@H](C)CO)C(=O)c2cc(C#CCc3ccccc3)cnc2O[C@@H]1CN(C)CC1CCOCC1	none
C[C@H](CO)N1C[C@H](C)[C@H](CN(C)Cc2cncnc2)Oc2cc(C#C[C@@H](C)O)ccc2S1(=O)=O	none
C[C@H](O)C#Cc1ccc2c(c1)O[C@H](CN(C)C)[C@H](C)CN([C@@H](C)CO)S2(=O)=O	none
COc1ccc(-c2cnc3c(c2)C(=O)N([C@H](C)CO)C[C@@H](C)[C@@H](CN(C)Cc2ccccn2)O3)cc1	none
COc1ccccc1NC(=O)N(C)C[C@H]1Oc2ncc(C#CCC(C)C)cc2C(=O)N([C@@H](C)CO)C[C@@H]1C	none
CC(C)N1C(=O)CC(Nc2ccc(N3CCOCC3)cc2)C1=O (stereo not drawn)	none
COCC#Cc1ccc2c(c1)O[C@H](CN(C)Cc1cncnc1)[C@@H](C)CN([C@H](C)CO)S2(=O)=O	none
CCC(=O)N(C)C[C@H]1Oc2ncc(-c3cccc(OC)c3)cc2C(=O)N([C@@H](C)CO)C[C@H]1C	none
C[C@@H]1CN([C@@H](C)CO)C(=O)c2cccc(N(C)C)c2O[C@@H]1CN(C)Cc1ccc(C(=O)Nc2ccccc2N)cc1	none

Screening data as filed in PubChem BioAssay.
